Where “and” joins values, the source holds several entries; their conditions need not be identical. Identical values can stand only once. Unmarked numbers belong to inactive results.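 Rule for the calls: active = superoxide response below 65% of plate, a cut near 3 SD across the whole screen; inactive = the rest.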

This assay can be described thus: superoxide lowering in aged yeast cells, pilot screen, validation compound set (AID 2706).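 Note: yeast exposed to compound for one week at 30 degrees C before staining; 100% = mean of all compound wells on the same plate.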 The following applies: S. cerevisiae aging, superoxide DHE fluorescence; at 10 µM; hits give low values.
Take `Cc1nc(-c2coc3c(CN(C)C)c(O)ccc3c2=O)cs1`: the superoxide response (% of plate) is 98.6%.
As for `COCCCN1C(=O)C(=O)/C(=C(/O)c2ccc3c(c2)CC(C)O3)C1c1cccnc1` (centres undefined), the figure is 97.1%; as for `O=C(Nc1ccccc1C(=O)N1CCCCCC1)c1ccccc1Cl`, 115%; as for `Fc1ccc(-c2cc(-c3ccccc3)nc(-n3cccn3)n2)cc1`, 92%.
`NS(=O)(=O)c1cc2c(cc1Cl)NC(C(Cl)Cl)NS2(=O)=O` (centres undefined): the superoxide response (% of plate) is 92.7%.
`CCC(C(=O)Nc1ccc2c(c1)OCCO2)c1ccccc1` (centres undefined): the superoxide response (% of plate) is 96.9%.
For the compound `c1ccc(CNc2ncnc3nc[nH]c23)cc1`, the superoxide response (% of plate) is 93.5%.
As to `Cc1cc(/C=N/O)c(C)n1-c1ccc(Br)cc1`, the superoxide response (% of plate) is 115%.
As for `COc1ccc(/C=C/C(=O)c2cc3cccc(OC)c3oc2=O)cc1`, the figure is 107%; as for `Cc1ccc(C2=NOC(=O)/C2=C\C=C\c2ccccc2)cc1`, 113%.
Take `CCc1ccc(/C=C2\Oc3cc(OC(=O)N4CCOCC4)ccc3C2=O)cc1`: the superoxide response (% of plate) was 173%.
The figure for `COc1cc(NC(=S)NN2CCN(C)CC2)cc(OC)c1OC` is 91.4%; for `C[C@]12CCC3C(CC=C4C[C@@H](O)CC[C@@]43C)C1CCC2[C@]1(C)CCC(=O)O1` (some centres undefined) it is 100%; for `COC(=O)c1cc(OC)c(OC)cc1NC(=O)CN1C(=O)c2ccccc2C1=O` it is 103%.
As for `c1ccc(CN(CC2=NCCN2)c2ccccc2)cc1`, the figure is 93.5% and 98.7%.
Turning to `Cc1oncc1C(=O)Nc1ccc(C(F)(F)F)cc1`, the superoxide response (% of plate) is 101%.
With `Cn1cc(C2N3CC4(C)CN2CC(C)(C3)C4=O)c2ccccc21` (centres undefined), the superoxide response (% of plate) was 101%.
Take `CCCCOc1cc(C(=O)NCCN(CC)CC)c2ccccc2n1`: the superoxide response (% of plate) is 88.6% and 105%.
On to `O=C(CSCc1ccccc1)NCCCN1CCOCC1`, for which the superoxide response (% of plate) was 114%.
The figure for `COC(=O)c1ccc(OCCCCN2CC(C)OC(C)C2)cc1` (centres undefined) is 106%; for `CCOc1ccc(C(=O)NC(C)C2COc3ccccc3O2)cc1` (centres undefined) it is 108%; for `CSCC[C@H](NC(=O)OC(C)(C)C)C(=O)N1CCC(C(=O)N[C@@H](C)C(=O)O)CC1` it is 98.8%.
As for `O=C(N/C(=C/C=C\c1ccccc1)C(=O)N1CCOCC1)c1ccc(Br)cc1`, the figure is 84.9%.
The figure for `COc1ccc2[nH]c(=O)c(CN(C(=O)c3ccco3)C(C)C)cc2c1` is 108%; for `COc1cc(-c2cccs2)cc(=O)c2c(C)oc(C)c12` it is 96.1%.
`CCC(=O)O[C@]1(C(=O)CCl)[C@@H](C)C[C@H]2[C@@H]3CCC4=CC(=O)C=C[C@]4(C)[C@@]3(F)[C@@H](O)C[C@@]21C`: the superoxide response (% of plate) was 120%.
The figure for `COCCN(CCOC)Cc1c(C)[nH]c2c(C)c(C)ccc2c1=O` is 99.3%.
With `COc1ccccc1/C=C/C(=O)OCCN1CCOCC1`, the superoxide response (% of plate) is 126%.
In the case of `c1ccc(Cn2nnc3cnccc32)cc1`, the superoxide response (% of plate) was 113%.
The figure for `Nc1cnn(C2OC(CO)C(O)C2O)c(=O)n1` (centres undefined) is 99.1%; for `Cc1ccc(C(=O)Nc2ccccc2C(=O)NC(C(=O)O)C(C)C)cc1` (centres undefined) it is 116%.
The figure for `NC(CO)C(=O)NNCc1ccc(O)c(O)c1O` (centres undefined) is 92.9%.
As for `CC12CCCCN1CCCc1c2[nH]c2ccccc12` (centres undefined), the figure is 99.9%; as for `CN(C)CCN(Cc1ccc(Cl)cc1)c1ccccn1`, 96%.
Take `CSc1cccc(NC(=O)/C=C/c2ccccc2)c1`: the superoxide response (% of plate) is 114%.
The figure for `Cc1oc2cc(O)cc(O)c2c(=O)c1-c1ccc2c(c1)OCCCO2` is 100%; for `CNC(=O)Oc1ccc2c(c1)[C@]1(C)CCN(C)[C@@H]1N2C` it is 98.7%.
The figure for `CCCCNc1ccc(C(=O)OCCN(C)C)cc1` is 106%; for `O=C(COc1cc(O)c2c(=O)c3ccccc3oc2c1)OCc1ccccc1` it is 101%.
